Test results from the supplement of paper PMC6555819.

Each sequence was assayed on VDR:RXRa (NR concentration 270 nM, RXRa partner concentration 90 nM) (assay: PBM binding z-score (relative to random genomic background probes); higher = stronger binding; sequences stand for … in GC…GCGATTGACAGCGTAGAATGAAGG).
Method: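 Protein-binding microarray (Agilent 4x180K custom design, double-stranded 60-nt probes: 5' GC cap, 34-nt variable region, 24-nt constant primer region; full probe sequence given). Purified or IVT nuclear receptor:RXRα heterodimers (3:1 NR:RXRα, mostly 270:90 nM) or homodimers were incubated for 1 h in PBS with 2% milk and no ligand, then detected with Alexa488 antibodies. Fluorescence from o1-orientation probes (~5 replicates averaged) was converted to z-scores against 500 random hg19 background probes. Variable regions are seed direct-repeat (DR0–DR5) sites, all their single-nucleotide variants and half-site ablations.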

Sequence	PBM binding z-score
CGTCAAAGTTCAACTACGGTAACGTAAAGCACGC	4.19
TCGAGTACGTTAGTCGGGGCATTCAGCCAACATA	0.707
ATCTCTAGGTAAGACTCAGTTCAGAGAAGAACGC	0.685
GCTGCTATGTCAACTGATGGTCAGCTAAAGCTCG	-0.38
TCAGACAGGTAAAGGTAACTCAGGTACGCAGTCG	1.44
CCAGACAGGTGAAAGGTAACTCAATCTGGTACGC	0.936
TCGAGTAGGTTAGTCGGGGCATTCAGCCAACATA	2.07
ACAGACAGGTGAGTGAAGGTAAGTCAGCTGGACG	-0.37
TCTGTTAGTTGATTAGGGCAACCGAAACAGCGGA	0.452
GTAGACAGGTGAAACGCAGGTAACTCAGGGTGGC	-0.214
ATATGTAGGTTATCGGGTCAGTCAGTTTGCGCAT	4.27
TTACTAAGGTGAGCTGAGGTCGTTGATCCAACTC	4.42
AGCGAAAGGTCGACGAGGTGAGTATACACCGTTT	5.23
CCTAATGGGCCATCAGGTCATTGATATCAACGTT	2.04
CGAACTAGGTCAATGACAGGACAGTGAATAGTAA	1.38
TCTGCTAGGTCAATTGGTCAGCTAACGAGCTGCC	0.925
GCTGCTAGGACAACTGATGGTCAGCTAAAGCTCG	-0.904
CTTTACGGGTCACGAGGTTATAGCACGACGAGCG	5.31
CCTAGCAGGCCAATCTGGGTCAGTCAAGGCTTGA	-0.258
CCTGCTAGGTCAATGGTCAGCTATAGCAGCTCGC	0.921

Sequence	PBM binding z-score
ATATGTAGGGTAGCTGGGGTCATTCAGACTAGGC	5.75
TCTAGTTGGTCAAAGGTAACACACTCGAAATGCG	1.7
TCTTGTAGATCAGCAGTTTAAGAAAGCTGGCCAA	-0.0839
TGCCAAAGTTCAAAGGTAACGTAAGTATCCACAC	4.97
ACTATTAGTTGCCTTAGGGCAACCGATACGACGC	-0.026
CAAACTAGGTCACCGGAAGGTCACAGTCCGCATG	5.64
CCGGACAGGTGAGAAGGTAACTCAGCCTCGATTA	-0.403
CGAACTAGGTCAAGCACAGTGAATCTCCGCACGC	1.43
ATATGTAGGTTAACGGGTCATTCAGTTTGCGCAT	5.16
GCTAGTTGGTCAGTAAAAGGTCACCCACCGGTCG	3.44
CGAACTAGGTCAAAGACAGTGAATCTCCGCACGC	1.36
CGTCCAAGGTCAATGCTACGTCAGTGAAAGCATT	3.53
ATACCAAGGTGATCGTGAGGGCGTTGATACTAAC	1.42
TCAGACAGGAGAAGGTAACTCAGGTACGCAGTCG	0.714
CGTCCATGGTCAGCAGGTCAGTGAAAGCGACGTG	0.0484
CGTCCAAGGTCATAGGAGGTCAGTGATGACAGAT	6.43
TAGCCTATGTCATTGGGCCAGTATAGTACGCATC	-0.316
CTCGAAAGGGCGGTTGAGGTGAGTATACGGATAA	-0.045
CAAACTAGGTCACGGAGGTCAAAGTCCGTGCGTA	7.92
CGTCCAAGGTCAAAGCTAGGTCAGTGAAAGCATT	5.25
